# From PubChem BioAssay (NCATS)
# Results filed as inconclusive are left out. The source made the active and inactive calls. Calls follow the shape of the dose curve; as a rule, active = well fitted curve in the direction sought with a large enough effect; inconclusive = small, poorly fitted or top-dose-only effect, or another doubt; inactive = no such curve, though single readings can be large; an effect the other way counts as inactive or inconclusive.
# Tested on: Zika virus NS2B-NS3 protease
# Experiment: Primary screen GU AMC qHTS for Zika virus inhibitors (AID 1347154);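 also: 0% = no-inhibitor control and -100% = no-enzyme control; nearly all actives have a fitted effect of over 70% in size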
# Conditions: Zika NS2B-NS3 unlinked protease, AMC fluorogenic substrate; series mostly up to 54.1 µM; activity change, negative = inhibition: at the top concentration
# Outline: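 Fluorogenic AMC-substrate cleavage by noncovalent NS2B-NS3 protease complex (25 nM, pH 8.0 Tris buffer with Tween 20) followed for 15 minutes at room temperature (~20% conversion). Percent inhibition from ex340/em450 signal change, fitted by 4-parameter Hill equation.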
SMILES,"activity change, negative = inhibition",Potency
Cc1ccc(Nc2c(F)cccc2Cl)c(CC(=O)O)c1,-3.72% (inactive),–
COc1ccc(CN2CCN(C(c3ccc(F)cc3)c3ccc(F)cc3)CC2)c(OC)c1OC,-6.78% (inactive),–
CC(C)(CO)[C@@H](O)C(=O)NCCCO,-2.2% (inactive),–
CCN(CC)CCOC(=O)C(c1ccccc1)C1CCCCC1 (configuration not stated),-13% (inactive),–
Cc1ccc(O)c2ncccc12,0.535% (inactive),–
CC(C)n1nc(-c2cc3cc(O)ccc3[nH]2)c2c(N)ncnc21,-4.49% (inactive),–
COC(=O)[C@@H]1CC2=CC(=O)CC[C@]2(C)[C@@]23O[C@@H]2C[C@@]2(C)[C@@H](CC[C@@]24CCC(=O)O4)[C@H]13,-4.56% (inactive),–
O=C(OCCOCCO)c1ccccc1Nc1cccc(C(F)(F)F)c1,-16.9% (inactive),–
CN1CCC(=C2c3ccccc3Sc3ccccc32)CC1,-2.58% (inactive),–
COc1cccc(CCc2ccccc2OCC(CN(C)C)OC(=O)CCC(=O)O)c1 (configuration not stated),1.06% (inactive),–
CN(C)CCCOc1nn(Cc2ccccc2)c2ccccc12,-20% (inactive),–
Cc1ccc(C(=O)C(C)CN2CCCCC2)cc1 (configuration not stated),-1.7% (inactive),–
CCCCS(=O)(=O)N[C@@H](Cc1ccc(OCCCCC2CCNCC2)cc1)C(=O)O,4.52% (inactive),–
O=c1[nH]c(=O)n([C@H]2CCCO2)cc1F,6.61% (inactive),–
COc1ccc(C2C(=O)c3ccccc3C2=O)cc1,-2.3% (inactive),–
CN1[C@@H]2CC[C@H]1CC(OC(=O)c1c[nH]c3ccccc13)C2 (some centres not stated),–,inactive
CC(C)COC(=O)c1ccc(N)cc1,-0.503% (inactive),–

SMILES,"activity change, negative = inhibition",Potency
O=C1c2ccccc2C(=O)C1c1ccccc1,-5.4% (inactive),–
COC(=O)C1=C(C)NC(C)=C(C(=O)O[C@@H]2CCCN(Cc3ccccc3)C2)[C@@H]1c1cccc([N+](=O)[O-])c1,-13.5% (inactive),–
CN1CCCC(CC2c3ccccc3Sc3ccccc32)C1 (configuration not stated),-2.61% (inactive),–
COC(=O)CCc1ccc(OCC(O)CNC(C)C)cc1 (configuration not stated),3.68% (inactive),–
CN1CCN(C(c2ccccc2)c2ccccc2)CC1,1.75% (inactive),–
CCCCCCCCCCOCC(O)CN (configuration not stated),-4.11% (inactive),–
OC[C@H]1O[C@H](O[C@]2(CCl)O[C@H](CCl)[C@@H](O)[C@@H]2O)[C@H](O)[C@@H](O)[C@H]1Cl,-6.73% (inactive),–
CC(O)(P(=O)(O)O)P(=O)(O)O,–,inactive
CC(=O)Nc1c(I)cc(I)c(C(=O)O)c1I,-2.94% (inactive),–
CC(C)(Oc1ccc(Cl)cc1)C(=O)O,–,inactive
CN1C(CCl)Nc2cc(Cl)c(S(N)(=O)=O)cc2S1(=O)=O (configuration not stated),3.59% (inactive),–
Cc1nc2n(c(=O)c1CCN1CCC(c3noc4cc(F)ccc34)CC1)CCC[C@H]2O,2% [at 25.8 µM] (inactive),–
Cc1ccccc1C(=O)Nc1ccc(C(=O)N2CCCC(N(C)C)c3ccccc32)cc1 (configuration not stated),-0.718% (inactive),–
CC(C)(C)NC(=O)[C@@H]1CN(Cc2cccnc2)CCN1C[C@@H](O)C[C@@H](Cc1ccccc1)C(=O)N[C@H]1c2ccccc2C[C@H]1O,-0.693% (inactive),–
C/C=C(/C(=C/C)c1ccc(O)cc1)c1ccc(O)cc1,-10.9% (inactive),–
CCn1cc(C(=O)O)c(=O)c2cnc(N3CCCC3)nc21,1.94% [at 6.83 µM] (inactive),–

# Tested on: Zika virus NS2B-NS3 protease (unlinked complex)
# Experiment: Primary screen GU Rhodamine qHTS for Zika virus inhibitors: Unlinked NS2B-NS3 protease assay (AID 1347159); also: % is scaled to controls: 0 for no effect and ±100 for the full control effect; nearly all actives have a fitted effect of over 60% in size
# Conditions: Recombinant ZIKV NS2B-NS3 protease, Rhodamine110 substrate fluorescence; series mostly up to 107 µM; activity change, negative = inhibition: at the top concentration
# Outline: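 Compounds, tested up to 114 microM, were incubated for 15 minutes with 25 nM unlinked NS2B-NS3 protease at pH 8.0. Cleavage of 1.5 microM Rhodamine110 substrate was then followed by fluorescence for 15 minutes.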
row,SMILES,"activity change, negative = inhibition"
1,Cc1ccc(Nc2c(F)cccc2Cl)c(CC(=O)O)c1,-15.5% (inactive)
2,COc1ccc(CN2CCN(C(c3ccc(F)cc3)c3ccc(F)cc3)CC2)c(OC)c1OC,75.9% (inactive)
3,CC(C)n1nc(-c2cc3cc(O)ccc3[nH]2)c2c(N)ncnc21,-0.422% (inactive)
4,O=C(OCCOCCO)c1ccccc1Nc1cccc(C(F)(F)F)c1,0% (inactive)
5,CN(C)CCCOc1nn(Cc2ccccc2)c2ccccc12,89.3% (inactive)
6,Cc1ccc(C(=O)C(C)CN2CCCCC2)cc1 (configuration not stated),3.5% (inactive)
7,CCCCS(=O)(=O)N[C@@H](Cc1ccc(OCCCCC2CCNCC2)cc1)C(=O)O,-5.86% (inactive)
8,O=c1[nH]c(=O)n([C@H]2CCCO2)cc1F,10.2% (inactive)
9,CN1[C@@H]2CC[C@H]1CC(OC(=O)c1c[nH]c3ccccc13)C2 (some centres not stated),15% (inactive)
10,COC(=O)C1=C(C)NC(C)=C(C(=O)O[C@@H]2CCCN(Cc3ccccc3)C2)[C@@H]1c1cccc([N+](=O)[O-])c1,40.3% (inactive)
11,COC(=O)CCc1ccc(OCC(O)CNC(C)C)cc1 (configuration not stated),25% (inactive)
12,CN1CCN(C(c2ccccc2)c2ccccc2)CC1,70.8% (inactive)
13,C#C[C@]1(OC(C)=O)CC[C@H]2[C@@H]3CCC4=C[C@@H](OC(C)=O)CC[C@@H]4[C@H]3CC[C@@]21C,-19% (inactive)
14,OC[C@H]1O[C@H](O[C@]2(CCl)O[C@H](CCl)[C@@H](O)[C@@H]2O)[C@H](O)[C@@H](O)[C@H]1Cl,7.78% (inactive)
15,NC(=NCCCCCCN=C(N)/N=C(\N)Nc1ccc(Cl)cc1)/N=C(\N)Nc1ccc(Cl)cc1,26.5% (inactive)
16,CN1C(CCl)Nc2cc(Cl)c(S(N)(=O)=O)cc2S1(=O)=O (configuration not stated),-19% (inactive)
17,Cc1nc2n(c(=O)c1CCN1CCC(c3noc4cc(F)ccc34)CC1)CCC[C@H]2O,9.67% (inactive)
18,Cc1ccccc1C(=O)Nc1ccc(C(=O)N2CCCC(N(C)C)c3ccccc32)cc1 (configuration not stated),5% (inactive)
19,CC(C)(C)NC(=O)[C@@H]1CN(Cc2cccnc2)CCN1C[C@@H](O)C[C@@H](Cc1ccccc1)C(=O)N[C@H]1c2ccccc2C[C@H]1O,22.3% (inactive)
